# Screens deposited in PubChem BioAssay by National Center for Advancing Translational Sciences (NCATS).
# HP1b chromo inh: HTS for Inhibitors of HP1-beta Chromodomain Interactions with Methylated Histone Tails; Chromobox protein homolog 1 (Homo sapiens), P83916; AlphaScreen HP1-beta / biotin-H3K9me3 peptide binding; Potency, µM (top dose mostly 114 µM), for inactives: top-dose activity change, negative = inhibition, actives largely listed as inhibitors; 0.56% of 390,000 active; AID 540317, 2011; further: potency means the concentration at half of the fitted maximal effect; nearly all actives have a fitted effect of over 70% in size
#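 Compound inhibition of the preformed complex between 50 nM HP1-beta and 50 nM biotinylated H3K9me3 peptide was read by AlphaScreen. Buffer was PBS pH 7.4 with 0.01% Tween-20. Incubations ran 30 min at room temperature, with 10 ug/mL donor/acceptor beads.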
# G9a block: qHTS Assay for Inhibitors of Histone Lysine Methyltransferase G9a; Histone-lysine N-methyltransferase EHMT2 (Homo sapiens), Q96KQ7; G9a H3K9 monomethylation, AlphaScreen, 2 h; Potency, µM (doses to about 102 µM), without a hit: top-dose activity, negative = inhibition, most hits filed as inhibitors; 8.8% of 350,000 active; AID 504332, 2011; further: potency means the concentration at half of the fitted maximal effect; on the % scale 0 is the no-effect control and ±100 the full control effect; nearly all actives have a fitted effect of over 75% in size
#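 Readings reflect AlphaScreen signal from monomethyl-H3K9 antibody detection. HMT at 20 nM; substrate b-H3K9 500 nM; cofactor SAM 20 uM; 2 h RT reaction; compounds tested as titrations in qHTS with 15 min preincubation.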
# JMJD2A Tudor inh: qHTS Assay for Inhibitors of JMJD2A-Tudor Domain | AlphaScreen JMJD2A-Tudor / H3K4me3 peptide binding | Potency, µM (top dose mostly 114 µM), for the others: at the highest dose activity change, negative = inhibition, most hits filed as inhibitors | 4.4% of 390,000 active; further: potency means the concentration at half of the fitted maximal effect; on the % scale 0 is the no-effect control and ±100 the full control effect; nearly all actives have a fitted effect of over 50% in size
# CtBP-E1A blk: qHTS Assay for Inhibitors of the CtBP/E1A Interaction. CtBP / adenovirus E1A interaction (AlphaScreen). AlphaScreen GST-E1A/His-CtBP binding, 1536-well; hits give low values. activity change, % (no concentration beside the values). 0.49% of 340,000 active. AID 651724, 2012; in the data active means activity change below about -65%; inconclusive means mostly about -30% to -63%; further: on the % scale 0 is the no-effect control and ±100 the full control effect
#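 Protein mix (5X: 125 nM each GST-E1A, His-CtBP) was incubated with pinned compound 2 h at 37 deg C in dark, in 50 mM Tris pH 8.0 buffer with 300 mM NaCl. Glutathione donor and nickel acceptor beads followed; AlphaScreen signal read after 1 h.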
# Six1-Eya2 blk: qHTS Assay for Inhibitors of the Six1/Eya2 Interaction. activity change, % (test concentration not listed). AID 651725, 2012. AlphaScreen GST-Six1/His-Eya2 binding, biochemical; hits give low values. 0.56% of 360,000 active. Homeobox protein SIX1 (Homo sapiens) + Protein phosphatase EYA2 (Homo sapiens), …; in the data active means activity change below about -65%; inconclusive means mostly about -30% to -63%; further: on the % scale 0 is the no-effect control and ±100 the full control effect
#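 Compounds are tested against tagged Six1 and Eya2 proteins bridged by glutathione donor and nickel acceptor beads; after a one-hour incubation at 37 °C without light, AlphaScreen emission is recorded.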
# BAZ2B inh: qHTS Assay for Inhibitors of BAZ2B. AlphaScreen BAZ2B-H3K14Ac peptide displacement. Bromodomain adjacent to zinc finger domain protein 2B (Homo sapiens), Q9UIF8. Potency, µM (doses to about 114 µM), for the others: at the highest dose activity change, negative = inhibition, usual class: inhibitors. 4.4% of 360,000 active; further: potency means the concentration at half of the fitted maximal effect; on the % scale 0 is the no-effect control and ±100 the full control effect; nearly all actives have a fitted effect of over 60% in size
# Target sequence (Q9UIF8 whole entry, looked up, the tested form may be a part): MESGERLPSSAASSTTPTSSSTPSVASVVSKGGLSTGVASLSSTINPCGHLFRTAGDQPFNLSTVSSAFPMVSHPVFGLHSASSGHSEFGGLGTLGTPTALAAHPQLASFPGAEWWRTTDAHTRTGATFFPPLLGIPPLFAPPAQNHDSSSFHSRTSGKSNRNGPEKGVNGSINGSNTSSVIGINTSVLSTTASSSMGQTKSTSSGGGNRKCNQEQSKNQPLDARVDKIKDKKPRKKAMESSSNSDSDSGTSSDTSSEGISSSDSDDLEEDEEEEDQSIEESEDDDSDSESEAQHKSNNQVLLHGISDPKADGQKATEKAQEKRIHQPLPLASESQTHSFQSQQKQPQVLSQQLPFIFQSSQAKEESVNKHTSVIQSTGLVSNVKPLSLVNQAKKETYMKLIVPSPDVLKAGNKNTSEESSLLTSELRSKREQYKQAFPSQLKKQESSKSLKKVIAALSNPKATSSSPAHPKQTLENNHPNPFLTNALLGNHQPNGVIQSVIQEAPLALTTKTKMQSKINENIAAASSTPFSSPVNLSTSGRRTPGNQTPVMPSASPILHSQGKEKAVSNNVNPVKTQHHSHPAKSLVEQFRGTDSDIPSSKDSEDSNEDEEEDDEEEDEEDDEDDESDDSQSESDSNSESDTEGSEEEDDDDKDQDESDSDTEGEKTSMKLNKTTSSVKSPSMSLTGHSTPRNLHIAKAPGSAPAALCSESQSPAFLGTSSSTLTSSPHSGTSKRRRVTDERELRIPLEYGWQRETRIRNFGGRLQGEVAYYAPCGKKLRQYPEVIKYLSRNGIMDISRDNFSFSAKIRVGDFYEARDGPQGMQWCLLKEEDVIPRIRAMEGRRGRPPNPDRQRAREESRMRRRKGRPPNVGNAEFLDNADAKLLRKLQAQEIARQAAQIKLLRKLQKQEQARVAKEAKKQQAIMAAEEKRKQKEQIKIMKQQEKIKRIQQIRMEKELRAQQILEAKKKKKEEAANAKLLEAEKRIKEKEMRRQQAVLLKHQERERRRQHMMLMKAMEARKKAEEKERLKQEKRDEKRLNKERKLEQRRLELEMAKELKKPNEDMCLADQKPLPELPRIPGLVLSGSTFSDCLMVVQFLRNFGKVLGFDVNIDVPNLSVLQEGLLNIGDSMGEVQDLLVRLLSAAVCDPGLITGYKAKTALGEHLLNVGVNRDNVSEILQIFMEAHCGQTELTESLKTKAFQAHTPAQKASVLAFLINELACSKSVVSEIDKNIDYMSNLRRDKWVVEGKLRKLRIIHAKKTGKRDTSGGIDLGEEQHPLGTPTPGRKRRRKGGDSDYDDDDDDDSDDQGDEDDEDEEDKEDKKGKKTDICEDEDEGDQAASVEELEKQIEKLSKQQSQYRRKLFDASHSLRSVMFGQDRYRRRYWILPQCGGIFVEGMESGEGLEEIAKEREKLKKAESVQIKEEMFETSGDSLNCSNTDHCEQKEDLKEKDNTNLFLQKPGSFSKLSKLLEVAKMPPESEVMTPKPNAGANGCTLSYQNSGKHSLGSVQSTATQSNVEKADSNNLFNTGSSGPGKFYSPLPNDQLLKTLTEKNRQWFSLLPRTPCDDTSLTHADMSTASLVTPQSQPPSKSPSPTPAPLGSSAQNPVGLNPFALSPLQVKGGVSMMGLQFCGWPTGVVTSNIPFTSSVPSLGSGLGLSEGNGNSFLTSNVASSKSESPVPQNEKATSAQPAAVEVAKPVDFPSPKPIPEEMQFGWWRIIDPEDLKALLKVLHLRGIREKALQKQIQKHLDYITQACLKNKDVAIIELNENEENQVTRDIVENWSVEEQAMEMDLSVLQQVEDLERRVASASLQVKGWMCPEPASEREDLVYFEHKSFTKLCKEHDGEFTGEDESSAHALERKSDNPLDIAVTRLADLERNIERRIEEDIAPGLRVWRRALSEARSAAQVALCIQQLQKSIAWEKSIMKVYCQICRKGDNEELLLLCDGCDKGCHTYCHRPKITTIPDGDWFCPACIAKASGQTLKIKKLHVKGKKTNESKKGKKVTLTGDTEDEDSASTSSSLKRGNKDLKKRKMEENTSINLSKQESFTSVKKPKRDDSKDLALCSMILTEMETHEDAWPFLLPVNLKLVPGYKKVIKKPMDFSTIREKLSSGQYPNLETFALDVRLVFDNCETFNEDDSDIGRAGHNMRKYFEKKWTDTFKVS
#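 Compounds, titrated to a top concentration of 110 uM, were incubated 30 min at room temperature with preformed BAZ2B/acetyl-K14 H3 peptide complex (50 nM each). Proximity signal was measured by AlphaScreen after 20 min with beads.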
# An asterisk follows results filed as active; ? = inconclusive; · = not tested or not shown; [ ] = remark or other dose. Most compounds without a hit are left out; they make up all but 10% or so of the library. Unless noted, the call rests on the fitted dose curve; in most records, active means well fitted inhibition curve with a large enough effect; inconclusive means small, poorly fitted or top-dose-only effect; inactive means no such curve, though single readings can be large or run the other way.
SMILES,HP1b chromo inh,G9a block,JMJD2A Tudor inh,CtBP-E1A blk,Six1-Eya2 blk,BAZ2B inh
CC1=C(C(=O)Nc2ccccc2)C(c2ccc(O)cc2)n2nc(-c3ccc(Cl)cc3)nc2N1 (stereo not drawn),32%,16%[59 µM],-14%,·,·,?
CNC(=S)NC12CC3CC(CC(C3)C1)C2,24%,·,-13%,4,7,?
Cc1ccccc1C(=O)Oc1cc(N)n(S(C)(=O)=O)n1,40%,-20%,-8%,-5,-15,-17%
COc1ccc(NC2CCN(C3CC(=O)N(c4ccc(F)c(Cl)c4)C3=O)CC2)cc1 (stereo not drawn),?,?,?,-10,-10,45µM*
COc1ccc(-c2n[nH]c(=S)n2-c2ccc3c(c2)OCCO3)cc1,?,1.8µM*,3.2µM*,·,-5,-33%
CCN1/C(=C2/OC(=S)N(C)C2=O)Sc2ccccc21,56%,?,-5%,-8,19,-7%
CC(C)N(Cc1nnc(-c2ccccc2Cl)o1)C(=O)c1cccc(C#N)c1,·,-41%[59 µM],·,·,·,-3%
O=C(NCc1n[nH]c(=S)n1-c1ccccc1Cl)c1ccc(S(=O)(=O)N2CCCCC2)cc1,38%,10µM*,-32%,13,6,4%
COc1ccc(CN2CCN(c3ncccn3)CC2)c(OC)c1,?,?,?,4,-1,-5%
CCOC(=O)COc1ccc(C2C(C(=O)OC)=C(C)NC3=C2C(=O)c2ccccc23)cc1Cl (stereo not drawn),?,1%[59 µM],18µM*,·,·,-32%
Cc1oc(-c2ccc3c(c2)OCCO3)cc1C(=O)NC(Cc1ccccc1)C(=O)O (stereo not drawn),20%,35µM*,-15%,-10,7,?
Cc1nn2c(-c3ccc(S(=O)(=O)N4CCN(CCO)CC4)o3)nnc2c2ccccc12,27%,10%,-14%,-75*,?,-19%
CC(C)NC[C@@H](O)COc1ccc(CCOCC2CC2)cc1,·,4%[21.5 µM],·,·,·,·
NC(=O)CC(NC(=O)c1cccc(Br)c1)c1ccc(NC2CCCCCCC2)c([N+](=O)[O-])c1 (stereo not drawn),-5%,20µM*,?,-11,-13,?
CCOC(=O)c1cc(C#N)c(SCC(=O)c2cc(C#N)c(SC)nc2C)[nH]c1=O,4%,50µM*,79µM*,-27,-5,-33%
CCc1ccccc1NC(=O)C(C)n1c(=O)cc(C)c2c(C)nn(-c3ccccc3)c21 (stereo not drawn),-2%,17%[59 µM],-11%,·,·,-6%
CCCCn1c(N)c(N(CCC(C)C)C(=O)c2ccc(-c3ccc([N+](=O)[O-])cc3)o2)c(=O)[nH]c1=O,24%,-14%[12.7 µM],3%,6,7,-3%
O=C(COC(=O)c1cc(S(=O)(=O)N2CCOCC2)c(Cl)cc1Cl)NC1CC1,4%,0.63µM*,-11%,-17,4,-4%
CSc1ccc(CCNC(=O)C2CCCN(S(=O)(=O)N(C)c3ccc(F)cc3)C2)cc1 (stereo not drawn),0%,-6%[59 µM],-16%,·,·,-17%
Nc1cc(C(=O)O)ccc1N1CCCCC1,-21%,?,?,2,1,?
O=c1c2ccccc2sn1-c1ccc(F)cc1,7%,2%[0.501 µM],13µM*,-2,-2,4.5µM*
COc1ccc(/C=C2\SC(=S)N(CCC(=O)Nc3cccc(C(=O)O)c3)C2=O)cc1,4%,·,?,·,-2,?
CCOC(=O)c1ccc(NCc2ccc(N(C)C)cc2)cc1,-11%,10µM*,?,?,?,11µM*
CCOC(=O)c1c(C)nc(C)c(C(=O)OCC)c1-c1ccc(O)c(OC)c1,?,8.9µM*,-22%,-5,7,8%
